This experiment deals with GST-Hu-p50 (Homo sapiens, UniProt P19838 7-356). In words: protein-binding microarray (PBM); PBM: ~300 nM protein, 6 mM HEPES pH 7.8, 80 mM KCl, 0.5 mM EDTA, 0.5 mM EGTA, 6% glycerol, 35 ng/ul poly-dIdC, 1% milk, 1 h, room temperature; Ap Aiptasia and Nv Nematostella (sea anemones) / Co Capsaspora / Aq Amphimedon (sponge) / Dm Drosophila / Hu human; RHD is the Rel homology domain; high values mean tight binding. As to conditions: dsDNA, one strand shown.
Chain of GST-Hu-p50 (P19838 7-356): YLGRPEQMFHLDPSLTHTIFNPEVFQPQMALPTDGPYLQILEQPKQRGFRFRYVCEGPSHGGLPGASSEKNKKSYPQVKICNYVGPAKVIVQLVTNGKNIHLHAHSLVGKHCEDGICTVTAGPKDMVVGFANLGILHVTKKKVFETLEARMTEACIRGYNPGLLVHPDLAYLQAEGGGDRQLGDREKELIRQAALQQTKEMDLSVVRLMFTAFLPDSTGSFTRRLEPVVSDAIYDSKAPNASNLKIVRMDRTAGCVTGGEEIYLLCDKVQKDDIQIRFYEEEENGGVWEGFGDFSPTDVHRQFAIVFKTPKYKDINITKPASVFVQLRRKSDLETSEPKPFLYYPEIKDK

For “CCGATTAACATCACTATTTTCCCTGATGTTAATCGGGTCTTGATTCGCTTGACGCTGCTG”, the binding signal was 3.18 z-score. Then “CCGATTAACATCAATGGAATTCCTGATGTTAATCGGGTCTTGATTCGCTTGACGCTGCTG”, with 1.48 z-score; and “CCGATTAACATCAAAGATTTCCCTGATGTTAATCGGGTCTTGATTCGCTTGACGCTGCTG”, with 4.86 z-score; and “CCGATTAACATCAGGATATACCCTGATGTTAATCGGGTCTTGATTCGCTTGACGCTGCTG”, with 1.53 z-score. Then “CCGATTAACATCAGGGGTATACCTGATGTTAATCGGGTCTTGATTCGCTTGACGCTGCTG”, with 1.99 z-score; and “CCGATTAACATCATGTCTATCGGTGATGTTAATCGGGTCTTGATTCGCTTGACGCTGCTG”, with 1.14 z-score; and “CCGATTAACATCAGGGGAGATTATGATGTTAATCGGGTCTTGATTCGCTTGACGCTGCTG”, with 4.94 z-score. Then “CCGATTAACATCACAATAACGGGTGATGTTAATCGGGTCTTGATTCGCTTGACGCTGCTG”, with 1.74 z-score; and “CCGATTAACATCAGGCGGTAAGGTGATGTTAATCGGGTCTTGATTCGCTTGACGCTGCTG”, with 1.29 z-score; and “CCGATTAACATCAAAAATTTCCGTGATGTTAATCGGGTCTTGATTCGCTTGACGCTGCTG”, with 1.34 z-score. As for “CCGATTAACATCATTAATGACGGTGATGTTAATCGGGTCTTGATTCGCTTGACGCTGCTG”, the binding signal came to 1.09 z-score.

“CCGATTAACATCAAAATTCCCTCTGATGTTAATCGGGTCTTGATTCGCTTGACGCTGCTG” registered a binding signal of 5.19 z-score.

Turning to “CCGATTAACATCACGGAAATTTCTGATGTTAATCGGGTCTTGATTCGCTTGACGCTGCTG”, the binding signal turned out to be 1.83 z-score.

The sequence “CCGATTAACATCACAGATTTCCCTGATGTTAATCGGGTCTTGATTCGCTTGACGCTGCTG” displayed a binding signal of 4.4 z-score. Then “CCGATTAACATCAAACTTTTCCCTGATGTTAATCGGGTCTTGATTCGCTTGACGCTGCTG”, with 3.53 z-score. For the sequence “CCGATTAACATCAACGTTTCCCCTGATGTTAATCGGGTCTTGATTCGCTTGACGCTGCTG”, the binding signal was 5.04 z-score. Then “CCGATTAACATCACCTATTCCCCTGATGTTAATCGGGTCTTGATTCGCTTGACGCTGCTG”, with 5.12 z-score. Then “CCGATTAACATCACGAAATTCCCTGATGTTAATCGGGTCTTGATTCGCTTGACGCTGCTG”, with 5.1 z-score; and “CCGATTAACATCAGGGAAGGACCTGATGTTAATCGGGTCTTGATTCGCTTGACGCTGCTG”, with 1.18 z-score; and “CCGATTAACATCAGGCATGCCCCTGATGTTAATCGGGTCTTGATTCGCTTGACGCTGCTG”, with 1.89 z-score. For “CCGATTAACATCATTCCACCAGGTGATGTTAATCGGGTCTTGATTCGCTTGACGCTGCTG”, the binding signal worked out at 1.04 z-score. Then “CCGATTAACATCAAGGAAATTCCTGATGTTAATCGGGTCTTGATTCGCTTGACGCTGCTG”, with 1.33 z-score; and “CCGATTAACATCACGGAATTTTCTGATGTTAATCGGGTCTTGATTCGCTTGACGCTGCTG”, with 1.13 z-score. As to “CCGATTAACATCAGGTAATTACCTGATGTTAATCGGGTCTTGATTCGCTTGACGCTGCTG”, the binding signal was 3.47 z-score. Then “CCGATTAACATCACCGGAAATCCTGATGTTAATCGGGTCTTGATTCGCTTGACGCTGCTG”, with 1.78 z-score.

As for “CCGATTAACATCAGGGGATTAAATGATGTTAATCGGGTCTTGATTCGCTTGACGCTGCTG”, the binding signal was 4.87 z-score. Then “CCGATTAACATCAGGGGATACCCTGATGTTAATCGGGTCTTGATTCGCTTGACGCTGCTG”, with 5.1 z-score.

“CCGATTAACATCACCGGAATTTCTGATGTTAATCGGGTCTTGATTCGCTTGACGCTGCTG” registered a binding signal of 2.22 z-score. On to “CCGATTAACATCAGGAAAAGTCCTGATGTTAATCGGGTCTTGATTCGCTTGACGCTGCTG”, for which the binding signal stood at 1.57 z-score.

With “CCGATTAACATCAAAATTTTCCTTGATGTTAATCGGGTCTTGATTCGCTTGACGCTGCTG”, the binding signal was found to be 1.03 z-score. In turn, “CCGATTAACATCAAAAAACTACCTGATGTTAATCGGGTCTTGATTCGCTTGACGCTGCTG” came in with a binding signal of 4.32 z-score. On to “CCGATTAACATCAAGGGAAAAATTGATGTTAATCGGGTCTTGATTCGCTTGACGCTGCTG”, for which the binding signal came out at 4.56 z-score.

“CCGATTAACATCAAAAATTCCATTGATGTTAATCGGGTCTTGATTCGCTTGACGCTGCTG” yielded a binding signal of 1.07 z-score. For “CCGATTAACATCAGGGGTTACACTGATGTTAATCGGGTCTTGATTCGCTTGACGCTGCTG”, the binding signal turned out to be 1.37 z-score. In turn, “CCGATTAACATCAAGGGAAAAAATGATGTTAATCGGGTCTTGATTCGCTTGACGCTGCTG” registered a binding signal of 4.89 z-score. “CCGATTAACATCAAATTCTCCCCTGATGTTAATCGGGTCTTGATTCGCTTGACGCTGCTG” displayed a binding signal of 5.07 z-score. Then “CCGATTAACATCAGGGAAACTACTGATGTTAATCGGGTCTTGATTCGCTTGACGCTGCTG”, with 3.85 z-score.

For “CCGATTAACATCAAGGGAAAATATGATGTTAATCGGGTCTTGATTCGCTTGACGCTGCTG”, the binding signal is 4.8 z-score. Then “CCGATTAACATCACGGACACCCCTGATGTTAATCGGGTCTTGATTCGCTTGACGCTGCTG”, with 1.06 z-score; and “CCGATTAACATCACCGTTTAAGCTGATGTTAATCGGGTCTTGATTCGCTTGACGCTGCTG”, with 1.15 z-score; and “CCGATTAACATCAATTTAGACGGTGATGTTAATCGGGTCTTGATTCGCTTGACGCTGCTG”, with 1.58 z-score. Then “CCGATTAACATCATGAAGACCCCTGATGTTAATCGGGTCTTGATTCGCTTGACGCTGCTG”, with 1.77 z-score; and “CCGATTAACATCAGGGCAAAAAATGATGTTAATCGGGTCTTGATTCGCTTGACGCTGCTG”, with 1.45 z-score. Then “CCGATTAACATCAGGGCAAACCCTGATGTTAATCGGGTCTTGATTCGCTTGACGCTGCTG”, with 1.57 z-score; and “CCGATTAACATCACCTTTAGGAGTGATGTTAATCGGGTCTTGATTCGCTTGACGCTGCTG”, with 1.11 z-score; and “CCGATTAACATCAACGTTTTCCCTGATGTTAATCGGGTCTTGATTCGCTTGACGCTGCTG”, with 3.09 z-score. The sequence “CCGATTAACATCAGGAAAAACCATGATGTTAATCGGGTCTTGATTCGCTTGACGCTGCTG” showed a binding signal of 1.05 z-score. Then “CCGATTAACATCAGGGGAAGCACTGATGTTAATCGGGTCTTGATTCGCTTGACGCTGCTG”, with 5.16 z-score; and “CCGATTAACATCACCGGATTTCCTGATGTTAATCGGGTCTTGATTCGCTTGACGCTGCTG”, with 2.28 z-score; and “CCGATTAACATCACCCCATCTCGTGATGTTAATCGGGTCTTGATTCGCTTGACGCTGCTG”, with 1.44 z-score. Then “CCGATTAACATCACCTTCTTTACTGATGTTAATCGGGTCTTGATTCGCTTGACGCTGCTG”, with 1.59 z-score.

“CCGATTAACATCAACCTTTCCCCTGATGTTAATCGGGTCTTGATTCGCTTGACGCTGCTG” came in with a binding signal of 4.06 z-score. Then “CCGATTAACATCAGGGAAAAAAATGATGTTAATCGGGTCTTGATTCGCTTGACGCTGCTG”, with 4.58 z-score; and “CCGATTAACATCACATTTCCCCATGATGTTAATCGGGTCTTGATTCGCTTGACGCTGCTG”, with 5.25 z-score; and “CCGATTAACATCAACCAATCCCCTGATGTTAATCGGGTCTTGATTCGCTTGACGCTGCTG”, with 4.9 z-score. Then “CCGATTAACATCACCCATTCCCCTGATGTTAATCGGGTCTTGATTCGCTTGACGCTGCTG”, with 5.05 z-score; and “CCGATTAACATCAACCAATTCCCTGATGTTAATCGGGTCTTGATTCGCTTGACGCTGCTG”, with 2.54 z-score. Then “CCGATTAACATCACCCATTTCCGTGATGTTAATCGGGTCTTGATTCGCTTGACGCTGCTG”, with 1.88 z-score. As to “CCGATTAACATCAGGAAACACCCTGATGTTAATCGGGTCTTGATTCGCTTGACGCTGCTG”, the binding signal was 3.48 z-score.

Sequence “CCGATTAACATCAGGGCATTACCTGATGTTAATCGGGTCTTGATTCGCTTGACGCTGCTG” gave a binding signal of 1.4 z-score. Then “CCGATTAACATCAGGAATCACCCTGATGTTAATCGGGTCTTGATTCGCTTGACGCTGCTG”, with 3.31 z-score; and “CCGATTAACATCACGGGATTTTCTGATGTTAATCGGGTCTTGATTCGCTTGACGCTGCTG”, with 4 z-score. Then “CCGATTAACATCACGGCAACCCCTGATGTTAATCGGGTCTTGATTCGCTTGACGCTGCTG”, with 1.19 z-score; and “CCGATTAACATCAGGAAGGCCCCTGATGTTAATCGGGTCTTGATTCGCTTGACGCTGCTG”, with 2.59 z-score; and “CCGATTAACATCAATAGTTCCCCTGATGTTAATCGGGTCTTGATTCGCTTGACGCTGCTG”, with 5.26 z-score. For “CCGATTAACATCAAATTTCCAGGTGATGTTAATCGGGTCTTGATTCGCTTGACGCTGCTG”, the binding signal came out at 1.2 z-score.

In turn, “CCGATTAACATCAAGGAAAGCCCTGATGTTAATCGGGTCTTGATTCGCTTGACGCTGCTG” came in with a binding signal of 1.13 z-score. “CCGATTAACATCACGTTTTTCCCTGATGTTAATCGGGTCTTGATTCGCTTGACGCTGCTG”: the binding signal is 3.49 z-score. Then “CCGATTAACATCAAATTCCCACGTGATGTTAATCGGGTCTTGATTCGCTTGACGCTGCTG”, with 2.98 z-score; and “CCGATTAACATCAAAAATTCCCATGATGTTAATCGGGTCTTGATTCGCTTGACGCTGCTG”, with 5.24 z-score. Then “CCGATTAACATCAAAGGGAATTCTGATGTTAATCGGGTCTTGATTCGCTTGACGCTGCTG”, with 4.99 z-score; and “CCGATTAACATCAAATTTTTCCCTGATGTTAATCGGGTCTTGATTCGCTTGACGCTGCTG”, with 4.48 z-score. Then “CCGATTAACATCACCAAATTTCCTGATGTTAATCGGGTCTTGATTCGCTTGACGCTGCTG”, with 1.31 z-score. The sequence “CCGATTAACATCAGGCAACCCCATGATGTTAATCGGGTCTTGATTCGCTTGACGCTGCTG” gave a binding signal of 1.09 z-score.

“CCGATTAACATCACAAATTTCCCTGATGTTAATCGGGTCTTGATTCGCTTGACGCTGCTG” had a binding signal of 5.09 z-score. Then “CCGATTAACATCAGGTAACCCCATGATGTTAATCGGGTCTTGATTCGCTTGACGCTGCTG”, with 1.35 z-score. Then “CCGATTAACATCACGATTTTCCCTGATGTTAATCGGGTCTTGATTCGCTTGACGCTGCTG”, with 3.78 z-score. Then “CCGATTAACATCAAGCCCCCCCATGATGTTAATCGGGTCTTGATTCGCTTGACGCTGCTG”, with 3.88 z-score; and “CCGATTAACATCAGTGATTAAGGTGATGTTAATCGGGTCTTGATTCGCTTGACGCTGCTG”, with 1.25 z-score; and “CCGATTAACATCAATTAGGTGGGTGATGTTAATCGGGTCTTGATTCGCTTGACGCTGCTG”, with 1.64 z-score. With “CCGATTAACATCAGGAAGTTACCTGATGTTAATCGGGTCTTGATTCGCTTGACGCTGCTG”, the binding signal is 1.42 z-score.
